The panel holds about 83,000 compounds, 20% with a hit somewhere; the sample as a whole holds those more often.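 48-hour exposure, single concentration, 96-well plates; percent growth endpoint where 0 means no net growth. Active: below 10.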 Activity calls are given as the source filed them.
Test system: UO-31 renal
Assay: NCI-60 one-dose screen, 48 h (100 = growth as untreated, 0 = no growth, -100 = all killed)
Conditions: 10 µM unless noted
Procedure: Growth inhibition of the UO-31 human tumor cell line is measured as a screen for anti-cancer activity. Cells are grown in 96 well plates and exposed to the test compound for 48 hours. Compounds are tested at a single concentration, which is 10^-5 M for most compounds. The reported endpoint is percent growth (GI% or GIPRCNT), where numbers from 0 - 100% represent growth inhibition, and numbers from -100% - 0 represent cell death. For example, a value of 40 represents 60% growth inhibition. A value of 0 means no net growth occurred over the course of the experiment. A value of -40 indicates 40% of cells at the beginning of the experiment died by the end of the experiment. A value of -100 means all cells are dead at the end of the experiment.
NCI-60 Human Tumor Cell Lines Screen was performed using the standard one-dose NCI protocol, which is described in more detail at https://dtp.cancer.gov/discovery_development/nci-60/default.htm.
Compounds with GIPRCNT values below 10 were considered active. Activity score was based on GIPRCNT using the following formula: […]
Score is 0 for GIPRCNT values of 100 or above, 50 for GIPRCNT values of 0, and 100 for GIPRCNT values of -100.

Structure (SMILES) | growth
COc1ccc(C2CC(c3ccc4c(c3)OCO4)=Nc3c(N)ncnc3N2)cc1 (stereo not given) | 89.4% (inactive)
CCOC(=O)C1=C(C)N=C2SC=C(c3ccccc3)N2[C@H]1c1cn[nH]c1-c1ccc(Cl)cc1 | -33% (active)
O=C1/C(=C/c2ccc(C(F)(F)F)cc2)COc2ccc(O)c(O)c21 | -98.9% (active)
N#Cc1c(-c2ccccc2)nc2c(c(-c3ccccc3)nn2-c2ccccc2)c1-c1ccc(N2CCOCC2)cc1 | 70.3% (inactive)
C(/C=C/c1ccccc1)=Nc1ccc(CCc2ccc(N=C/C=C/c3ccccc3)cc2)cc1 | 86.4% (inactive)
COc1ccc(C2=NN(C(=O)c3cc(OC)c(OC)c(OC)c3)C(c3ccc(N(C)C)cc3)C2)cc1 (stereo not given) | 19.4% (inactive)
CN1CCN(Cc2ccc(NC(=O)c3cncc(C#Cc4cnn5ccccc45)c3)cc2C(F)(F)F)CC1 | -9.3% (active)
COc1cccc(OC)c1Oc1c(-c2nc3ccccc3s2)c(C)nn1-c1ccccc1 | 49.5% (inactive)
COc1cc2c(c(OC)c1OC)C(=O)CC(c1cccc(NC(=O)c3ccccc3Br)c1)O2 (stereo not given) | 77.3% (inactive)
COc1ccc(C2=NN(C(C)=O)C(c3ccc(Oc4ccnc5cc(Cl)ccc45)c(OC)c3)C2)cc1 (stereo not given) | 70% (inactive)
COc1cccc(NC(=O)c2cccc(C3CCc4c(cc(OC)c(OC)c4OC)O3)c2)c1 (stereo not given) | 34.5% (inactive)
O=[N+]([O-])/C(=C\c1ccco1)c1ccccc1Cl | 66.6% (inactive)
C[C@@H]1CC[C@@]2(OC1)O[C@H]1C[C@H]3[C@@H]4CC=C5C[C@@H](O[C@@H]6O[C@H](CO)[C@@H](O[C@@H]7O[C@@H](CO)[C@H](O)[C@H]7O)[C@H](O)[C@H]6O[C@@H]6O[C@@H](C)[C@H](O)[C@@H](O)[C@H]6O)CC[C@]5(C)[C@H]4CC[C@]3(C)[C@H]1[C@@H]2C | -99.5% (active)
N#CCC1=NC(c2cccs2)=Nc2ccccc2S1 | 79.1% (inactive)
CN(C)c1ccc(-c2cc(-c3ccc(Nc4nc(Nc5ccc(Cl)cc5)nc(Nc5ccc(Cl)cc5)n4)cc3)nc(N)c2C#N)cc1 | 67.5% (inactive)
COc1cc(C(=O)/C=C/c2c(-c3cccs3)nc3ccccn23)cc(OC)c1OC | 10.7% (inactive)
COc1cc(Nc2ncccc2NC(=O)c2cn(Cc3cccc(Oc4ccccc4)c3)nn2)cc(OC)c1 | 50.7% (inactive)
COc1cc2c(/C=C3\C(=O)Nc4ccccc43)c(C(=O)O)[nH]c2cc1C | 55% (inactive)
N/C(=N\c1nc2ccccc2s1)NC(=NC1CCCCC1)NC1CCCCC1 | 20.1% (inactive)
COC(=O)/C(CCC=C(C)C)=C1\[C@@H](OC(C)=O)C[C@@]2(C)[C@H]1CC(=O)[C@H]1[C@@]3(C)CCC(N4CCCC4)[C@@H](C)[C@@H]3CC[C@@]12C (stereo not given in full) | 70.2% (inactive)

Structure (SMILES) | growth
CCOC(=O)c1c2c(n3ccccc13)C(=O)c1ncccc1C2=O | 1.86% (active)
O=C(NCc1ccccc1O)c1cccc2ccccc12 | 51.5% (inactive)
N#C/C(=C\c1ccc(-c2ccc(Cl)cc2)o1)c1ccc(Cl)cc1 | -11.6% (active)
O=C1N[C@@H]2[C@@H](O)[C@@H](O)[C@H](O)C[C@H]2c2cc3c(c(O)c21)OCCO3 | -19.7% (active)
FC(F)(F)c1[nH]ncc1-c1nc2c(N3CCCCC3)cc3[nH]ncc3c2c2c1CCCC2 | -19.6% (active)
N#Cc1c(-c2cccc([N+](=O)[O-])c2)cc(-c2ccc(Nc3nc(Nc4ccc(F)cc4)nc(Nc4ccc(F)cc4)n3)cc2)nc1N | 83.7% (inactive)
O=C1CC2C=CCN2C=C1NC(=O)C1CCCCC1 (stereo not given) | 94.9% (inactive)
C=CCOC(=O)C1=C(C)NC(=O)NC1c1c(Cl)n(C)c2ccccc12 (stereo not given) | 80.9% (inactive)
COc1ccc(-c2ccc(=O)oc2C#Cc2cc(OC)c(OC)c(OC)c2)cc1O | 40.5% (inactive)
CC/C=C1/C(=O)C=C[C@@H]1C/C=C\CCCC(=O)OC | 77.9% (inactive)
Cc1[nH]c(C(=O)Nc2cccc(OC3CCNCC3)c2)c(Cl)c1Cl | 67.1% (inactive)
COc1ccc(C2=C/C(=C\c3ccc(Cl)cc3)C(=O)N2/N=C/c2ccc(Cl)cc2)cc1 | 79.4% (inactive)
COCC[C@H]1CCC/C=C/[C@@H]2C[C@H](O)C[C@H]2[C@H](O)/C=C/C(=O)O1 | 10.9% (inactive)
Nc1n[nH]c2ccc([C@@H]3Nc4cc5[nH]ncc5cc4[C@H]4C5CCC(C5)[C@@H]34)cc12 (stereo not given in full) | 40.2% (inactive)
Cn1ccnc1C(=O)/C=C/c1ccc(C(=O)Nc2ccc(F)cc2)cc1 | -14.2% (active)
CC(C)CCC[C@@H](C)C1CCC2C3CCC4=C/C(=N/OCCN(C)C)CC[C@]4(C)C3CC[C@@]21C (stereo not given in full) | 61.7% (inactive)
Cc1nn(-c2ccccc2)c(/N=C/N(C)C)c1/C=C/C(=O)c1ccc(Cl)cc1 | 78.1% (inactive)
O=C1c2cccnc2C(=O)c2c1c(C(=O)OCCCN1CCCCC1)c1ccccn21 | -19.5% (active)
CSCCC(NC(=O)c1ccccc1)C(=O)N/N=C1\S/C(=C/c2ccc(Cl)cc2)C(=O)N1C (stereo not given) | 90.6% (inactive)
C/C(=N\O)C(=O)NCCCCCC(=O)Nc1ccccc1 | 90.3% (inactive)
